Hits are enriched below; roughly 4% of the tested compounds scored in any of these assays.
CF NFkB block – blocks PAF-induced NF-kB reporter in cystic fibrosis cells. inhibition, % at 5 µM. actives 0.86% (n = 360,000). AID 588850. KKLEB NF-kB-GFP reporter, GFP fluorescence overnight;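 active = at least 50% inhibition at 5 µM, scaled per plate between neutral and stimulator controls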;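 note: PAF is a Pseudomonas aeruginosa culture filtrate used as stimulus; plate controls were PAF-stimulated DMSO wells for no effect and unstimulated DMSO wells for full effect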
TROY signal inh – inhibitors of TROY-dependent NF-kB signaling. Q293 LMP1-TROYcd NF-kB luciferase reporter, 4 h. inhibition, % at 10 µM. actives 0.98% (n = 360,000). AID 1347056;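 active = compounds whose plate-normalised and pattern-corrected inhibition of the luciferase reporter signal at the single screening dose is 50% or more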
HIF-2a block – blocks HIF-2a reporter activity. actives 0.72% (n = 360,000). 786-0 RCC cells HIF-2a reporter, luciferase luminescence, overnight. inhibition, % at 18.8 µM;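 active = inhibition of the luminescence signal of 40% or more relative to plate controls, in a single-dose primary screen at 18.75 µM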
KKLEB cytotox – counter-screen for CF NF-kB inhibitors: cytotoxicity | KKLEB CF airway cells viability, ATPlite luminescence, overnight; active compounds read low; cells stimulated with P. aeruginosa culture filtrate | activity change (cytotoxicity), % at 5 µM | actives 0.36% (n = 360,000) | AID 602141;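 active = corrected activity change at or below -50% at 5 µM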
TWEAK-Fn14 inh – inhibitors of TWEAK-Fn14 interaction signaling; TWEAK-stimulated Fn14 reporter cells, luciferase luminescence, 8 h; inhibition, % at 10 µM; actives 2% (n = 360,000); in the data active = inhibition above about 50%
Peg3 prom inh – inhibitors of Peg3 promoter; AID 588405; inhibition, % at 20 µM; actives 1.7% (n = 360,000); HeLa PEG-Prom luciferase reporter, luminescence, overnight;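 active = inhibition of at least 50% at 20 µM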
CF NFkB conf – CF NF-kB inhibition confirmation, single concentration; shares compounds with CF NFkB block; KKLEB CF airway cells, PAF-induced NF-kB-GFP fluorescence, overnight; inhibition, % at 5 µM; actives 64% (n = 1,300); in the data active = inhibition above about 40%;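 note: stimulus PAF is a Pseudomonas aeruginosa filtrate and not platelet activating factor; plate controls were DMSO wells with stimulus for no effect and unstimulated DMSO wells for full effect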
Mdm2-MdmX confirm – confirmation of inhibitors of human Mdm2/MdmX interaction, set 2; SaOS-2 split-luciferase Mdm2/MdmX complementation, luminescence; inhibition, % at 8 µM; actives 99% (n = 740); shares compounds with HIF-2a block;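 active = mean inhibition of the luminescence signal across two replicates at or above 26 percent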
Target sequence (O15151 whole entry, looked up): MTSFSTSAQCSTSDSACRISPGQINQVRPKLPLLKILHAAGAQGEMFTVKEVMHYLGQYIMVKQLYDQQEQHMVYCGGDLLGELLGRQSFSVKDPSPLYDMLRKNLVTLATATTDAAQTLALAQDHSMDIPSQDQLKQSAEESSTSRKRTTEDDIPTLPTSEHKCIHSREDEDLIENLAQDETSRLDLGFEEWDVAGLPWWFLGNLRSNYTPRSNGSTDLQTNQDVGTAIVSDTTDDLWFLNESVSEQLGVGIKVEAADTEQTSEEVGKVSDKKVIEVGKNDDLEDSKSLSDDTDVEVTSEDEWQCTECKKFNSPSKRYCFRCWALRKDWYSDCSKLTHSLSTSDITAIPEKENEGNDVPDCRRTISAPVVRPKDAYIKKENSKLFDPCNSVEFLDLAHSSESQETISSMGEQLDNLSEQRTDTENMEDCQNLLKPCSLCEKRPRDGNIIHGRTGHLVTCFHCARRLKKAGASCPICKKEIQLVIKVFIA
Target sequence (Q00987 whole entry, looked up): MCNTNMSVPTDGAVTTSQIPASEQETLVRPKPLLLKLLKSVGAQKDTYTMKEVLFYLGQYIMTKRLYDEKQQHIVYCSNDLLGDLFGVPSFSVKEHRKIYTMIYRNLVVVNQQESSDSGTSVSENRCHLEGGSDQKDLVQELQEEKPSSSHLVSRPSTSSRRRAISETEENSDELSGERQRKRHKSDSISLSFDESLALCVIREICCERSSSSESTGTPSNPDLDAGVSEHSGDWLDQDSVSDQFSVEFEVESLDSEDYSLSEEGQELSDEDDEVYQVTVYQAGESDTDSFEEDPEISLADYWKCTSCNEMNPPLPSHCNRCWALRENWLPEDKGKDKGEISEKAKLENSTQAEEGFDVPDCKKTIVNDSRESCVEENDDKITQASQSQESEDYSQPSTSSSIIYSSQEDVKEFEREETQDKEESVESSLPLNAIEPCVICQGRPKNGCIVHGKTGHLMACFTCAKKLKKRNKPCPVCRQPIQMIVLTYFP
HIF-2a conf – HIF-2a inhibition, single concentration confirmation; actives 56% (n = 1,800); AID 651580; 786-0 RCC cells, HIF-2a luciferase reporter luminescence, overnight; inhibition, % at 18.8 µM; shares compounds with HIF-2a block;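 active = mean inhibition across four replicates of at least 40 percent at the single tested concentration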
HIF-1a counter – HIF-1a inhibition counter-screen for HIF-2a hits; inhibition, % at 18.8 µM; actives 72% (n = 1,800); MiaPaCa-2 HIF-1a luciferase reporter, desferoxamine, overnight; shares compounds with HIF-2a block;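 active = mean inhibition of the reporter signal across four replicates at the single tested dose of 50% or more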
The depositor's hits bear a star; . = no result shown.

SMILES | CF NFkB block | TROY signal inh | HIF-2a block | KKLEB cytotox | TWEAK-Fn14 inh | Peg3 prom inh | CF NFkB conf | Mdm2-MdmX confirm | HIF-2a conf | HIF-1a counter
O=C(NCC1CCCCC1)c1ccccc1[N+](=O)[O-] | 1 | 9 | 12 | 10 | 3 | 12 | . | . | . | .
O=C(Nc1ccc(S(=O)(=O)NCc2ccco2)cc1)c1ccc(F)cc1 | -16 | 3 | -25 | -8 | -2 | -15 | . | . | . | .
CC(C)(C)Nc1c(C2CCNCC2)nc2c(OCc3ccccc3)cccn12 | -10 | 10 | 11 | -12 | -4 | -3 | . | . | . | .
COc1ccc(-c2cc(-c3nc4ccccn4c3NCc3ccccc3)ccc2OC)cc1 | 71* | -22 | -77 | -30 | -9 | 100* | 97* | 102* | . | .
CC(C)OCCCNC(=O)c1c(N)n(/N=C/c2ccccn2)c2nc3ccccc3nc12 | 56* | -16 | -11 | -22 | 35 | 38 | -44 | . | . | .
CC(C)(C)c1nn(-c2ccccc2)c2[nH]c(=O)c(CNCc3ccco3)cc12 | -4 | 24 | 27 | 12 | 7 | -10 | . | . | . | .
OCCO | 1 | 16 | -9 | 15 | 5 | -17 | . | . | . | .
O=C(NCC(c1ccc(F)cc1)N1CCOCC1)c1ccc([N+](=O)[O-])o1 (centres undefined) | 64* | 8 | 9 | -1 | -9 | 18 | 26 | . | . | .
CC(NC(=O)CNC(=O)c1ccccc1F)c1ccc(-n2ccnc2)cc1 (centres undefined) | -15 | -1 | 3 | 12 | 5 | 1 | . | . | . | .
CC[C@@H]1CC=C[C@H]2[C@H]1C(=O)N(Cc1ccccc1)[C@H]2c1ccoc1 | 59* | 5 | 32 | -19 | 29 | 88* | 13 | . | . | .
Cc1ccc2[nH]cc(C(=O)CCl)c2c1 | 60* | -6 | 16 | -19 | -9 | 108* | 86* | 103* | . | .
O=C(C[n+]1ccc2ccccc2c1)c1ccc2ccc3ccccc3c2c1 | . | -13 | 23 | . | 10 | . | . | . | . | .
COc1ccc(S(=O)(=O)N2CCC(C(=O)NC3CCCC3)CC2)cc1C | 13 | -14 | 10 | -3 | 5 | 1 | . | . | . | .
Cc1cc(S(=O)(=O)N2CCOCC2)ccc1OCC(=O)NCCN1CCOCC1 | -5 | -1 | 5 | 9 | 0 | -7 | . | . | . | .
CCc1ccccc1NC(=O)CN(C)C(=O)Cn1ncc(Cl)c(Cl)c1=O | 52* | 11 | 98* | -2 | 93* | 107* | 56* | . | 37 | 106*
CCN(CC)S(=O)(=O)c1ccc(NC(=O)Nc2cccc(C(F)(F)F)c2)cc1 | 61* | 58* | 29 | -49 | 76* | 52* | 81* | . | . | .
C=CCN1c2ccccc2[C@]23C[C@@H](C(=O)OC)N(C(=O)c4ccc(Br)cc4)C2=NC(C(=O)OC)=C(C(=O)OC)[C@H]13 | 71* | 31 | -12 | -30 | 61* | 74* | 58* | 96* | . | .
CC(=O)Nc1nc(-c2ccc([N+](=O)[O-])cc2)cs1 | -32 | -41 | -62 | 22 | -6 | -38 | . | . | . | .
N#CC(C#N)=C1C=CC=CN1/C(=C\c1ccco1)C(=O)c1ccccc1 | 96* | 69* | 91* | -35 | 76* | 99* | 68* | . | 98* | 105*

High-throughput results from PubChem BioAssay.
